Data as given in PubChem BioAssay (NCATS).
Inconclusive results are not listed. Where a call stands in place of a potency, no number is given. Activity calls are given as the source filed them. Calls follow the shape of the dose curve; as a rule, active = well fitted cell-killing curve with a large enough effect; inconclusive = small, poorly fitted or top-dose-only effect; inactive = flat fitted curve, though single readings scatter.

Assay: qHTS of pediatric cancer cell lines to identify multiple opportunities for drug repurposing: Primary screen for BT-37 cells (AID 1347094)
Conditions: BT-37 viability, CellTiter-Glo luminescence, 48 h; series mostly up to 57.3 µM
Text: Drug repurposing or repositioning has been offered as a strategy for drug development in oncology programs. This approach has special potential for childhood cancers and other rare or orphan diseases, where the expected return on new drug development has been a disincentive to pharmaceuticals. […] In this project we exploit the poly-pharmacology of drugs to discover new indications via phenotypic screening of a panel of 19 well-characterized cell lines derived from solid tumors seen in children and adolescents. The goal is to identify approved drugs with previously unrecognized anticancer properties that has the potential to reveal new mechanisms and biological processes involved in carcinogenesis or drug resistance. We employed a titration-based paradigm (quantitative high-throughput screening or qHTS), where all compounds were tested at multiple concentrations for their effect on cell viability. Concentration-response curves (CRCs) were derived directly from the primary screen, and both potency and efficacy values were used to identify compounds with robust bioactivity profiles. We screened the NIH Chemical Genomics Center (NCGC) Pharmaceutical Collection (NPC) and Mechanism Interrogation Plate (MIPE) small molecule collections of approved and investigational compounds against these cell lines; and measured metabolically active cells after 48 hours of compound treatment as a proxy for cell viability. […] Assay Submitter: Nathalia J. Martinez, National Center for Advancing Translational Sciences, National Institutes of Health, Rockville, MD, USA; email: natalia.martinez@nih.gov Shen, M et al. Quantitative high-throughput phenotypic screening of pediatric cancer cell lines identifies multiple opportunities for drug repurposing. Oncotarget 2017 Dec 19;9(4):4758-4772. PMID 29435139.
The cells were obtained from University of North Carolina (UNC), Pediatric Preclinical Testing Program (PPT), and Coriell Institute (CI). qHTS cell viability assay: Cells were assayed in growth media at a density of 500-1,000 cells/well. Five microliters of cells were dispensed into 1,536-well, white, solid-bottom, TC-treated plates (Greiner Bio One) using a multidrop dispenser and incubated at 37 degrees C, 5% CO2, under a humidified atmosphere for 5 hours. Twenty-three nanoliters of compounds and controls (neutral control DMSO or positive control bortezomib at final concentration of 2.3 µM) were subsequently transferred by Kalypsys pintool. For primary screens, the MIPE collection was tested at 11-point dilutions (final concentrations range from 0.78 nM to 46 µM) and the NPC collection at 8-point dilutions (final concentrations range from 0.59 nM to 46 µM). Compounds tested in follow-up screens were assayed at 11-point dilutions. Cells were incubated for 48 hours, followed by addition of 3 µL of CellTiter-Glo (Promega). After a 15 min incubation at room temperature, samples were analyzed for luminescence intensity using a ViewLux High-throughput CCD imager equipped with clear filters.
Potency is read from the fitted curve at half-maximal effect.

Compound | Potency
CC(C)NC(=O)c1ccc(C=O)cc1 | inactive
CC(=O)CC/C=C(\C)CC/C=C(\C)CC/C=C(\C)CCC=C(C)C | inactive
COC(=O)c1cc(Cl)ccc1OC | inactive
CCCCCCCCCCCCCC[N+](C)(C)C | 15.5 µM (active)
CC1CC(=O)NN=C1c1ccc(NCC(C)(C)NCC(O)COc2cc(Cl)ccc2C#N)cc1 (stereo not given) | inactive
C=CC[N+]1([C@H]2C[C@H]3[C@@H]4CC[C@H]5C[C@H](OC(C)=O)[C@@H](N6CCCCC6)C[C@]5(C)[C@H]4CC[C@]3(C)[C@H]2OC(=O)CC)CCCCC1 | inactive
CN(C)CCN(Cc1ccsc1)c1ccccn1 | inactive
CC1CCCCN1CCCOC(=O)c1ccc(OC2CCCCC2)cc1 (stereo not given) | inactive
Cc1ccc(C(C)OC(=O)C2(C)CCC(C(=O)O)C2(C)C)cc1 (stereo not given) | inactive
CN1CC[C@H](c2c(O)cc(O)c3c(=O)cc(-c4ccccc4Cl)oc23)[C@H](O)C1 | 0.347 µM (active)
O=C1CCCc2c(O)cccc21 | inactive
O=C(O)c1ccccc1Nc1cc(Cl)ccc1C(=O)O | inactive
C[C@@H](C1=C(CCN(C)C)Cc2ccccc21)c1ccccn1 | inactive
O=C1c2ccccc2CCc2ccccc21 | inactive
CSCC[C@H](NC(=O)[C@H](Cc1c[nH]c2ccccc12)NC(=O)CCNC(=O)OC(C)(C)C)C(=O)N[C@@H](CC(=O)O)C(=O)N[C@@H](Cc1ccccc1)C(N)=O | inactive
CCCCNc1ccc(C(=O)OCCN(CC)CC)cc1 | inactive
CC1c2ccccc2CN1NC(=O)c1ccc(Cl)c(S(N)(=O)=O)c1 (stereo not given) | inactive
CC1(C)O[C@@H]2C[C@H]3[C@@H]4C[C@H](F)C5=CC(=O)C=C[C@]5(C)[C@@]4(F)[C@@H](O)C[C@]3(C)[C@]2(C(=O)CO)O1 | inactive
Nc1c(I)cc(I)c(C(=O)N(CCC(=O)O)c2ccccc2)c1I | inactive
O=C(O)c1ccccc1S | inactive

Compound | Potency
C=C(C)C(=O)OCC(O)CO (stereo not given) | inactive
CCCc1ncc(C(=O)O)s1 | inactive
OC(CCCN1CCCCC1)(c1ccccc1)c1ccccc1 | inactive
O=C(O)Cn1c(=O)n(Cc2ccc(Br)cc2F)c(=O)c2ccc(Cl)cc21 | inactive
CC(=O)N(c1onc(C)c1C)S(=O)(=O)c1ccc(N)cc1 | inactive
COc1cc(NS(=O)(=O)c2ccc(N)cc2)nc(C)n1 | inactive
CC(C)C(=O)Nc1cccc(C2CN3CCSC3=N2)c1 (stereo not given) | inactive
CC(=O)N(CC(O)CO)c1c(I)c(C(=O)NCCO)c(I)c(C(=O)NCC(O)CO)c1I (stereo not given) | inactive
Nc1ccc2cc3ccc(N)cc3nc2c1 | 9.78 µM (active)
CC[N+]1(CC)CCC(=C(c2ccccc2)c2ccccc2)C1C (stereo not given) | inactive
Cc1cc(O)c(C)c(C)c1O | inactive
Cc1cccc(C)c1NC(=O)c1cc(S(N)(=O)=O)c(Cl)cc1O | inactive
O=C(CO)[C@@H](O)[C@H](O)[C@@H](O)CO | inactive
Cc1sccc1Br | inactive
CCn1ccc(NS(=O)(=O)c2ccc(N)cc2)nc1=O | inactive
CCCCCCCCCCCCCCCCCCNC(=O)OC1CCN(C(=O)OC[C@H](COC(=O)N(Cc2cccc[n+]2CC)C(=O)c2ccccc2OC)OC)CC1 | 21.9 µM (active)
CCN1CCN(C(=O)N[C@@H](C(=O)N[C@@H]2C(=O)N3[C@@H]2SC(C)(C)[C@H]3C(=O)O)c2ccccc2)C(=O)C1=O | inactive
CCOC(=O)c1cc(=O)c2c(OCC(COc3cccc4oc(C(=O)OCC)cc(=O)c34)OC(=O)[C@@H](N)CCCCN)cccc2o1 | inactive
CC(C)=CCNc1ncnc2c1ncn2[C@@H]1O[C@H](CO)[C@@H](O)[C@H]1O | 6.17 µM (active)
Cc1ncc(CO)c(CO)c1O | inactive
